The values below come from PubChem BioAssay AID1645859 (Buhrlage Lab, Dana-Farber Cancer Institute and Novartis …, 2021).

In all, about 47,000 compounds went through this assay and about 95 (0.2%) were called active. No stated cut-off is given here; in the data, active means inhibition above about 30%; inactive means the rest. The sample as a whole holds a higher share of actives than the screen did.

The target in the test is Ubiquitin carboxyl-terminal hydrolase isozyme L1 (Homo sapiens) (UniProt P09936). Put plainly: inhibitors of human UCHL1 deubiquitinase (AID 1645859). The note with it: purified UCHL1, Ub-rhodamine cleavage fluorescence; at 20 µM; hits give high values.
Chain of Ubiquitin carboxyl-terminal hydrolase isozyme L1 (Homo sapiens) (P09936 whole entry, looked up): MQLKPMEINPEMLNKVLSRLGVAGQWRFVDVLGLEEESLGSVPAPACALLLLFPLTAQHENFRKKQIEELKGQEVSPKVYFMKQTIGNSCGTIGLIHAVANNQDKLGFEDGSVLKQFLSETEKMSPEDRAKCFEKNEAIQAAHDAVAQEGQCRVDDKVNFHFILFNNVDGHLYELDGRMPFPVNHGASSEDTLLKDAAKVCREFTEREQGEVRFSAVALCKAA
Broadly, the inhibition is the change of the read-out against control, counted positive when it falls. With `COc1ccc(NC(=O)c2cccn3c(-c4ccc(F)cc4)nnc23)c(OC)c1`, the inhibition was -7.15% (inactive).
The figure for `COc1ccc(C2c3cccn3CCN2C(=O)Nc2cccs2)cc1` (stereo not drawn) is -66.3% (inactive); for `CC(C(=O)Nc1ccccc1F)C1CCN(C(=O)Nc2ccccc2)CC1` (stereo not drawn) it is 0.962% (inactive); for `O=C(CCc1nnc2ccc(N3CCCCC3)nn12)NCC1CCCO1` (stereo not drawn) it is -1.95% (inactive).
With `Cc1ccc(CN2C[C@H]3C[C@H](C(=O)NC(C)C)[C@@H](C2)O3)o1` the figure was 2.08% (inactive); with `CCC(=O)c1c(-c2ccc(F)cc2)c2c3n(c(-c4ccc(Cl)c(Cl)c4)cn13)CCCC2`, 3.03% (inactive).
The figure for `Cc1noc(C2CN(Cc3nccs3)Cc3ccnn3C2)n1` (stereo not drawn) is -2.68% (inactive).
`CCOC(=O)C(Cc1ccccc1)NC(=O)CCC(=O)c1ccc(OC)cc1` (stereo not drawn): the inhibition is 1.4% (inactive).
The figure for `O=C(Cc1ccccc1)Nc1ccc(-c2nc3cnccc3o2)c(O)c1` is 0.256% (inactive).
With `CO[C@H]1C[C@@H]2CC[C@@H](C)[C@@](O)(O2)C(=O)C(=O)N2CCCC[C@H]2C(=O)O[C@H]([C@H](C)C[C@@H]2CC[C@@H](O)[C@H](OC)C2)CC(=O)[C@H](C)/C=C(\C)[C@@H](O)[C@@H](OC)C(=O)[C@H](C)C[C@H](C)/C=C/C=CC=C1C` the figure was 6.78% (inactive); with `O=C(Cn1cnc(S(=O)(=O)N2CCc3ccccc32)c1)Nc1ccc2c(c1)OCO2`, -7.24% (inactive); with `CC(C)c1cc(N2CCCCC2)nc(-c2ccccn2)n1`, -3.77% (inactive).
In the case of `O=C(CCc1c[nH]c2ccccc12)N1CCN(C(=O)C2CCCO2)CC1` (stereo not drawn), the inhibition is -0.0658% (inactive).
With `CC(C)[C@H](NC(=O)[C@@H]1Cc2c([nH]c3ccccc23)C2c3ccccc3C(=O)N21)C(=O)NCCc1ccccc1` (stereo partly drawn) the figure was 0.101% (inactive); with `CCCN1CCC(Nc2ncnc3scc(-c4ccccc4)c23)CC1`, -1.59% (inactive); with `Cc1nnc(-c2c(C)[nH]c(C)c2S(=O)(=O)NCc2ccccc2)o1`, -1.69% (inactive).
For `Cc1nc(-c2cn(C(C)C)c3ncccc23)sc1C(=O)N1CCCC1`, the inhibition was 1.73% (inactive).
With `O=C(CN1C(=O)C2CCCC2=Nc2ccccc21)Nc1ccc(F)cc1F` (stereo not drawn) the figure was 2.04% (inactive).
With `COc1ccc(C)cc1NC(=O)c1coc(NC(=O)c2ccco2)n1` the figure was -2.46% (inactive); with `COc1ccc(NC(=O)CN(C)C(=O)c2ccc3c(c2)nnn3C)cc1`, 2.41% (inactive); with `N#Cc1cnc2ccccc2c1N1CCC(C(=O)N2CCCCC2)CC1`, -2% (inactive).
As to `COCCn1ccc2nc(C)c(C(=O)N3CCN(c4cc(C)ccc4C)CC3)cc2c1=O`, the inhibition is 1.94% (inactive).
With `CCc1nc(SCC(=O)Nc2cccc(OC)c2)c2c(=O)n(C)c(=O)n(C)c2n1` the figure was -0.222% (inactive); with `CN(C)S(=O)(=O)N1C[C@H](OCc2ccccn2)[C@H]2OCCC[C@H]21`, -1.03% (inactive).
With `CC(C)NC(=O)[C@H]1CCS(=O)(=O)[C@@H]2CN(Cc3ccccc3)C[C@H]12` the figure was 3.58% (inactive).
The figure for `O=C1CN(C(=O)c2ccc(Cl)o2)c2ccccc2N1` is -5.13% (inactive); for `Cc1sc2ncn(CC(=O)N3c4ccccc4CC3C)c(=O)c2c1C` (stereo not drawn) it is -2.03% (inactive); for `O=C(COc1cccc2ccc(N3CCC(Cc4ccccc4)CC3)nc12)NCc1ccc(F)cc1` it is 2.33% (inactive).
Take `CCOC(=O)c1noc2ncnc(Nc3ccc4c(c3)OCCO4)c12`: the inhibition was 2.47% (inactive).
With `CNC(=O)C1Cc2ccccc2N1S(=O)(=O)c1cccnc1` (stereo not drawn) the figure was -8.34% (inactive); with `CC(C)c1ccc(C2CC(=O)c3cn[nH]c3C2)cc1` (stereo not drawn), 0.362% (inactive).
The figure for `COc1cccc(CN2CC[C@@H]3CNS(=O)(=O)[C@@H]3CC2)c1` is 5.2% (inactive).
Turning to `NS(=O)(=O)c1ccc(CCNc2nccn(-c3ccc4c(c3)OCO4)c2=O)cc1`, the inhibition was -4.71% (inactive).
The figure for `O=C(NC1CC1)c1nc(-c2ccc(-n3cccc3)cc2)no1` is 1.38% (inactive); for `Cc1ccc(NC(=O)CCc2nc(CSc3nnc(-c4ccco4)o3)no2)cc1C` it is 1.67% (inactive); for `CCn1c(=O)c2ccccc2n(Cc2nc(-c3ccc(C)cc3)no2)c1=O` it is -1.69% (inactive).
The figure for `COc1cc(OC)cc(-c2nnc(NC(=O)c3ccc([N+](=O)[O-])o3)o2)c1` is 1.67% (inactive); for `O=C(C1CCCN(S(=O)(=O)c2ccccc2)C1)N1CCN(CCc2ccccn2)CC1` (stereo not drawn) it is -1.48% (inactive); for `Cn1c(CCN2CCCC2)nc2cc(NS(=O)(=O)c3ccccc3)ccc21` it is -2.94% (inactive).
With `Cn1c(=O)c2c(-c3ccc(C(C)(C)C)cc3)n(-c3ccccc3Cl)cc2n(C)c1=O` the figure was 3.67% (inactive).
For the compound `Cc1oc(C2CCN(C(=O)NC3CCCC3)CC2)nc1C(=O)N(C)C`, the inhibition was 1.1% (inactive).
`CNC(=O)C1(C)CN(C(=O)c2ccc3ncccc3c2)CCO1` (stereo not drawn): the inhibition is -0.883% (inactive).
The figure for `COc1ccc(NC(=O)C2=C(C)Nc3ncnn3C2c2cccc(OCc3ccc(F)cc3)c2)c(OC)c1` (stereo not drawn) is 4.6% (inactive); for `COc1cc(C2CC(=O)Nc3cc4c(cc32)OCO4)ccc1O` (stereo not drawn) it is -1.12% (inactive).
The figure for `CN(C)c1ncc(CN2CCN(C)C(c3ccccc3)C2)cn1` (stereo not drawn) is -0.428% (inactive); for `Cc1ccc(CS(=O)(=O)c2cn(CC(=O)NCc3cccnc3)c3ccccc23)cc1` it is 1.32% (inactive).
With `O=C(c1cn(-c2cc(-c3nc(C4CC4)no3)ccn2)cn1)N1CCCCCC1` the figure was -3.62% (inactive).
`COC(=O)C(C(C)C)N1CCc2c(C)nc3cc(C#N)nn3c21` (stereo not drawn): the inhibition is -5.64% (inactive).
With `CCc1nnc2ccc(C(=O)N3CCN(c4ccccn4)CC3)cn12` the figure was 1.5% (inactive).
The figure for `Cc1ccc(NC(=O)N2CCSc3ccccc32)cc1` is -0.231% (inactive); for `Cc1ccc(C)c(NC(=O)C(Sc2nnc(-c3ccccc3)n2C)c2ccccc2)c1` (stereo not drawn) it is 0.846% (inactive); for `CC1CCN(C(=O)Cn2c(=O)n(Cc3ccccc3)c(=O)c3cc(Cl)ccc32)CC1` it is 3.62% (inactive).
The figure for `COCC(=O)N1CCC(n2c(-c3ccccc3OC)nc3ccccc32)CC1` is -2.92% (inactive).
As for `Cc1nc(Nc2ccccn2)cc(C2CCCN2Cc2ncc[nH]2)n1` (stereo not drawn), the inhibition is -2.35% (inactive).
The figure for `O=C1CCCN1c1ccc(S(=O)(=O)N2CCc3ccccc3C2)cc1` is -1.26% (inactive); for `Fc1cc(F)cc(-c2noc3ncnc(N(Cc4ccco4)CC4CCCO4)c23)c1` (stereo not drawn) it is 0.782% (inactive); for `O=C(Nc1nnc(-c2cccc([N+](=O)[O-])c2)o1)C1CCN(S(=O)(=O)c2ccc3c(c2)CCC3)CC1` it is 5.08% (inactive).
With `O=C(c1cc2occc2c(Nc2ccc(F)cc2)n1)N1CCN(C(=O)c2ccco2)CC1` the figure was 3.68% (inactive); with `O=C(C1=Cc2ccccc2OC1)N1CCN(c2ccccc2)CC1`, 0.226% (inactive).
Turning to `O=C(C1CCC1)N1CCN2C(=O)c3ccccc3[C@H]2C1`, the inhibition was -4.57% (inactive).
The figure for `O=C(Cn1cc(SCc2cccc(F)c2)c2ccccc21)N1CCCCCC1` is 7.23% (inactive); for `C/C=C(\C)C(=O)O[C@@H]1C[C@@]2(C)CC[C@H](C(C)C)[C@@]2(O)CC[C@@]1(C)O` it is -2.54% (inactive).
With `O=C1OCC2=C1C(c1ccccc1)CC(=O)N2c1cccc(F)c1` (stereo not drawn) the figure was -0.0471% (inactive); with `CC(C)(C)c1ccc(Oc2ccc(NC(=O)c3ccc4c(c3)CCO4)cn2)cc1`, 1.03% (inactive); with `CCn1nccc1-c1cccc(-c2noc(-c3ccccn3)n2)c1`, 3.84% (inactive).
The figure for `O=C(NCCN1CCOCC1)C1CCN(c2ccc(N3CCCCC3)nn2)CC1` is -0.229% (inactive); for `O=C(Nc1nc2nc(-c3ccccc3)cc(=O)n2[nH]1)C1CCCCC1` it is 4.88% (inactive).
Regarding `Cc1c(NC(=O)c2ccc(C(C)(C)C)cc2)c(-n2cnnc2)nn1C`, the inhibition is -0.768% (inactive).
The figure for `COCC(=O)N1CCN2C[C@H]1C(=O)NC[C@H]1O[C@@H](CC(=O)N[C@H]3C[C@@H](C2=O)N(Cc2ccc(OC(F)(F)F)cc2)C3)[C@H](O)[C@@H]1O` is -6.2% (inactive); for `O=C(Nc1ccc2c(c1)CCC2)N1CCc2c(nc(-c3ccccc3)[nH]c2=O)C1` it is -2.41% (inactive); for `Cc1nnc2ccc(-c3ccc(NC(=O)c4ccc(Br)o4)cc3)nn12` it is 7.55% (inactive).
Consider `COC[C@H]1C[C@@H]2CN(S(=O)(=O)c3ccccc3OC)C(C)[C@H]1N2C` (stereo partly drawn), for which the inhibition is 0.608% (inactive).
With `Cc1c(-c2nn3c(-c4ccco4)nnc3s2)cccc1[N+](=O)[O-]` the figure was 61.3% (active).
The figure for `O=C(CCc1ccncc1)N(Cc1ccc2c(c1)OCO2)C1CCCCC1` is -0.303% (inactive); for `CCOc1ccccc1-c1nc(-c2nnn(Cc3ccccc3)c2C)no1` it is 7.54% (inactive).
The figure for `Cc1ncc(-c2ccncc2)c(C2CCN(C(=O)c3cnccn3)CC2)n1` is 0.226% (inactive); for `Cc1ccc(C)c(CSC2=NCCN2C(=O)c2ccco2)c1` it is -0.972% (inactive); for `COc1ccc(-n2ncc3c2NC(=O)CC32C(=O)N(CC(C)C)c3ccc(F)cc32)cc1` (stereo not drawn) it is 3.31% (inactive).
Consider `CC(CC(=O)N1CCc2ccccc2C1)S(=O)(=O)c1ccc2c(c1)NC(=O)CCS2` (stereo not drawn), for which the inhibition is -1.85% (inactive).
With `FC(F)(F)c1ccc(-c2nnc(SCCOc3ccccc3)o2)cc1` the figure was 11.1% (inactive).
With `O=C(NC1CC1)c1cn(-c2cc(-c3nc(C4CC4)no3)ccn2)cn1` the figure was 2.22% (inactive); with `O=C(c1noc2ccc(S(=O)(=O)N3CCCC3)cc12)N1CCCC1`, 0.984% (inactive); with `O=C1NC(=O)N2Cc3ccccc3CN(C(=O)c3ccc(Cl)cc3)CC12` (stereo not drawn), 0.947% (inactive).
The figure for `Cc1cc(C)c2c(C)c(C(=O)NCc3csc(C)n3)oc2c1` is -0.0316% (inactive); for `CC(C)Cc1cc(-c2nn3c(-c4ccccc4Cl)nnc3s2)n[nH]1` it is 5.44% (inactive); for `CCc1cccc(NS(=O)(=O)c2ccc3c(c2)C(C)(C)C(=O)N3)c1` it is 4.05% (inactive).
For the compound `COc1ccc(CN=C2NS(=O)(=O)C(c3ccc(F)cc3)=C2C)cc1OC`, the inhibition was -4.12% (inactive).
The figure for `c1ccc2c(c1)NCCC(c1ccc3c(c1)OCO3)N2` (stereo not drawn) is -0.387% (inactive).
